Molecules are shown by their SMILES. Results filed as inconclusive are left out. A number with no mark means an inactive call. Calls come from the whole dose curve.
% is set by controls: 0 for no effect and ±100 for the full control effect.

The target of this experiment is Peroxisome proliferator-activated receptor delta (Homo sapiens) (UniProt Q03181). Put plainly: qHTS assay to identify small molecule agonists of the peroxisome proliferator-activated receptor delta (PPARd) signaling pathway (AID 743212). To be noted: HEK293H PPARd-UAS-bla, beta-lactamase FRET ratio, 17 h; series mostly up to 62.6 µM; activation: at the top concentration. From the text: U.S. Tox21 Program National Center for Advancing Translational Sciences [NCATS] NIH Chemical Genomics Center [NCGC] U.S. Environmental Protection Agency [EPA] National Institutes of Environmental Health Sciences [NIEHS] National Toxicology Program [NTP] U.S. Food and Drug Administration [FDA] Tox21 Assay Overview: The peroxisome proliferator-activated receptors (PPARs) are lipid-activated transcription factors of the nuclear receptor superfamily with three distinct subtypes namely PPAR alpha, PPAR delta (PPARd) and PPAR gamma. All these subtypes heterodimerizes with Retinoid X receptor (RXR) and have different physiological functions. […] To identify the compounds that activate PPAR-delta signaling, GeneBLAzer PPAR delta UAS-bla HEK293H cell line (Invitrogen, Carlsbad, CA, USA) containing a beta-lactamase reporter gene under the control of an Upstream Activator Sequence (UAS) was used to screen the Tox21 compound library.
Peroxisome proliferator-activated receptor delta (Homo sapiens), sequence (Q03181 whole entry, looked up): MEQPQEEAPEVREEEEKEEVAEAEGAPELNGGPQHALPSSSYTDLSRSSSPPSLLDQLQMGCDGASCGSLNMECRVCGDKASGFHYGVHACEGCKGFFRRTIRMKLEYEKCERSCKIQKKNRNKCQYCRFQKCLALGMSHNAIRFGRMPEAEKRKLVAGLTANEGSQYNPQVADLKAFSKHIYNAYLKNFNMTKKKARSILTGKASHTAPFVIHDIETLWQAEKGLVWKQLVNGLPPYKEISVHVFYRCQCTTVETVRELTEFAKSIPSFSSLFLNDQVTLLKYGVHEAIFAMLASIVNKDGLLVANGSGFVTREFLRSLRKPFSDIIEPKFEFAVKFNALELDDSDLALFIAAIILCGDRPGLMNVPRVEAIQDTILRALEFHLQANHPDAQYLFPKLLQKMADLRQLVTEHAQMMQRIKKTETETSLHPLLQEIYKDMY
Tox21 Assay Protocol Summary: PPARd-bla cells were dispensed at 3000 cells/6uL/well in 1536-well black wall/clear bottom plates using a Multidrop Combi (Thermo Fisher Scientific, Waltham, MA) dispenser. After the assay plates were incubated at 37 C and 5% CO2 for 5 h, 23 nL of compounds dissolved in DMSO, positive controls or DMSO only was transferred to the assay plate by a Pintool station (Kalypsys, San Diego, CA). The assay plates were incubated at 37C for 17 h. After 1 uL of LiveBLAzerTM B/G FRET substrate was added using a Bioraptr Flying Reagent Dispenser (FRD) workstation (Beckman Coulter, Indianapolis, IN, USA), the plates were incubated at room temperature for 2 h, and fluorescence intensity was measured by an Envision plate reader (PerkinElmer, Shelton, CT).
With `CC(C)=CCCC(C)CCOC=O` (stereo not given), the “activation” value is 0.108%.
In the case of `CCCOc1ccc2c(c1)CC[C@@H]1[C@@H]2CC[C@]2(C)C(OC)CC[C@@H]12` (stereo not given in full), the “activation” value is 1.42%.
The result for `CCCNC(C)(C)COC(=O)c1ccccc1` reads 7.72%.
In the case of `CC(=O)Nc1ccc(C)c(Cl)c1`, the “activation” value is -0.807%.
The result for `Cc1cc(NS(=O)(=O)c2ccc(N)cc2)nc(C)n1` reads -1.63%; that for `Cc1c(C(=O)NCCO)[n+](=O)c2ccccc2n1[O-]`, -2.92%.
Consider `CC(=O)OC(C)OC(C)=O`, for which the “activation” value is 1.07% [at 81.1 µM].
For the compound `CCC/C=C/CO`, the “activation” value is -1.15%.
The result for `NC(=O)NS(=O)(=O)c1ccc(Cl)cc1` reads -4.45%; that for `CCN(CC)CC1CCCCN1CC(=O)N1c2ccccc2C(=O)Nc2cccnc21` (stereo not given), -0.713%; that for `CCOC(=O)c1ccccc1O`, 3.62%.
Consider `O=C1CCC(C2CCCCC2)CC1`, for which the “activation” value was -3.21%.
Regarding `Cc1cccc(C)c1NC(=O)CN1CCCCCC1`, the “activation” value is 1.03%.
In the case of `CCCC1CCC(=O)O1` (stereo not given), the “activation” value is 4.92%.
For `COc1nc(C)nc(NC(=O)NS(=O)(=O)c2ccccc2OCCCl)n1` the value was -3.09%; for `CCN[C@H]1CN(CCCOC)S(=O)(=O)c2sc(S(N)(=O)=O)cc21`, 1.66%; for `C=C(C)C(=O)OCCOP(=O)(O)O`, -1.05% [at 81.1 µM].
Consider `O=[N+]([O-])c1nccn1CO[C@@H](CO)[C@H](O)CO`, for which the “activation” value is 3.03%.
With `CCC1(C)NC(=O)NC1=O` (stereo not given), the “activation” value was 3.17%.
`CCCOCCC`: the “activation” value is -5.92%.
As to `NCCCN1CCN(CCCN)CC1`, the “activation” value was 2.54%.
The result for `FC(F)(F)c1ccccc1` reads 0.673%; that for `CC(CNC1CCCCC1)OC(=O)c1ccccc1` (stereo not given), -0.021%.
Turning to `CCN(CC)CCOc1ccc(Cc2ccccc2)cc1`, the “activation” value was 0.776%.
For `CC(=O)N[C@@H](CC(C)C)C(=O)O`, the “activation” value was -7.36%.
For `CC[C@H]1CC[C@H](NCc2cc3c(cc2OC)[C@H]2C[C@H]2C(=O)N3C)[C@H](c2ccccc2)N1` the value was -7.63%.
The result for `O=C(CC(=O)C(F)(F)F)c1ccccc1` reads 5.63% [at 81.1 µM]; that for `CC/C=C\CCOC(=O)C(C)C`, -3.24%; that for `Cc1c(-c2ccccc2)oc2c(C(=O)OCCN3CCCCC3)cccc2c1=O`, 2.86%.
For `CC(C)CC(=O)OCc1ccccc1` the value was 2.27%.
With `Cc1c(N)cccc1N`, the “activation” value is 0.937% [at 81.1 µM].
For `CC(C)C[C@H](NC(=O)OCC1c2ccccc2-c2ccccc21)C(=O)O` the value was 0.0121%; for `CC(C)S`, -0.956% [at 81.1 µM].
With `Oc1ccccc1C=NCc1ccccc1`, the “activation” value was 0.189%.
The result for `CN(CC1(C)CCCO1)S(=O)(=O)c1ccc(Cl)c(S(N)(=O)=O)c1` (stereo not given) reads -2.9%.
For `CCCS(=O)c1ccc2nc(NC(=O)OC)[nH]c2c1` (stereo not given) the value was -4.43%; for `C[C@@H](N)C(=O)O`, -1.82%; for `NC(Cc1ccc(F)cc1)C(=O)O` (stereo not given), 5.3% [at 5.95 µM].
For `COC(=O)/C=C(/C)N` the value was -0.331%; for `O=c1[nH]cnc2c1ncn2[C@@H]1O[C@H](CO)[C@@H](O)[C@H]1O`, -2.39%.

These data come from PubChem BioAssay (Tox21).
